Holding throughout (assay): NCI-60 one-dose screen, 48 h (100 = growth as untreated, 0 = no growth, -100 = all killed)
What all share (conditions): 10 µM unless noted

Assay [1] deals with HCT-15 colon.
Assay [2] has as its system HT29 colon.
In assay [3] the test system is SNB-19 CNS.
In assay [4] the test system is U251 CNS.
Assay [5] concerns PC-3 prostate.
Assay [6] has as its system SK-MEL-5 melanoma.
The subject of assay [7] is LOX IMVI melanoma.
The subject of assay [8] is SK-MEL-28 melanoma.
In assay [9] the test system is UACC-62 melanoma.

About 83,000 compounds went through this panel and 20% of them were active in at least one assay; those are over-represented in the sample as a whole.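 Results are percent growth after 48 hours of single-concentration exposure. 100 means growth as in untreated cells, lower positive values show inhibition; negative values down to -100 show cell death.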 A number with no mark means an inactive call. Active and inactive are the calls of the source. The calls were made as follows: active = growth percent below 10; inactive = the rest.

For `NC(=O)CCCN1C/C(=C\c2ccccc2)C(=O)c2ccccc21`, the growth in assay [1] was 105%; in assay [2], 93.2%; in assay [3] it was 88.7%; in assay [4], 96.7%; in assay [5] it was 89.6%; in [6], 104%. Besides, the growth in [7] was 104%; in assay [8] it was 95.7%.
`CSc1nc2c(c(=O)[nH]1)C(c1ccc(C)cc1)C=C(C(=O)O)N2` (centres undefined): the growth was 105% in assay [1]; 118% in [2]; 133% in [3]; 109% in [4]; 109% in assay [5]; 102% in [6]. Also, the growth was 129% in assay [9] and 99.9% in assay [8].
For `Cc1ccc(-c2cc3nc(-c4ccccc4)nc(C(Cl)Cl)n3n2)cc1`, the growth in assay [1] is -30.4% (active); in assay [2], -47.1% (active); in assay [3], -40.1% (active); in assay [4], -83.5% (active); in [5], -76% (active); in assay [6], 83.9%. The growth is -65.3% (active) in [9] and 34.6% in assay [8].
On to `N=C(N)c1ccc(-c2cc(Cl)cc(Cl)c2)cn1`, for which the growth in assay [1] was 86.4%; in assay [2] it was 55.5%; in [3], 92.7%; in [4] it was 97.3%; in [5], 80%; in assay [6], 89.3%. In addition, the growth in assay [9] is 97.2%; in assay [8], 97.3%.
For the compound `Cc1[nH]c2ccc(F)cc2c1CCNC(=O)C1CCN(C(=O)c2ccccc2)C1` (centres undefined), the growth in [1] is 93.4% [25 µM]; in [2] it was 101% [25 µM]; in assay [3], 93.2% [25 µM]; in assay [4] it was 92.8% [25 µM]; in assay [5], 79.9% [25 µM]; in assay [6], 82.2% [25 µM]. For the same compound, the growth in assay [9] was 93.3% [25 µM]; in assay [8], 95.1% [25 µM].
As for `Cc1nc2ncccc2nc1Nc1ccc(S(=O)(=O)Nc2cncs2)cc1`, the growth in assay [1] was 115%; in assay [2], 101%; in [3] it was 111%; in [4], 97.7%; in assay [5] it was 86.6%; in [6] it was 101%. Also, the growth is 83.5% in assay [7] and 110% in assay [8].
Turning to `C=CCn1c2ccccc2c2c3c(c4c5ccccc5n(CC=C)c4c21)C(=O)N(O)C3=O`, the growth in assay [1] was 35.5%; in [2] it was 19.2%; in [3], 36.1%; in assay [4], 11.5%; in assay [5] it was 21.8%; in [6], -48.5% (active). In addition, the growth in assay [7] is -81.2% (active).
`COc1cc(-c2nn(-c3cccc(NC(=O)Nc4cccc(C(F)(F)F)c4)c3)cc2-c2ccncc2)ccc1Cl`: the growth is 5.28% (active) in assay [1]; -64% (active) in assay [2]; 23.5% in assay [3]; -82.2% (active) in [4]; -23% (active) in assay [5]; -97.8% (active) in [6]. Further, the growth in [9] was -76.1% (active); in assay [7], -64.2% (active); in assay [8], -18.6% (active).
For the compound `Clc1cc(Cl)cc(-c2ccc(-c3ccc(/C=N/NC4=NCCN4)cc3)s2)c1`, the growth in assay [1] was -62.4% (active); in assay [2], 0.288% (active); in assay [3], 53.2%; in assay [4] it was -79% (active); in [5] it was 35.1%; in assay [6], 88.1%. Also, the values for the growth in assay [9] and in assay [8] were 68.1% and 97.3%, respectively.
Take `O=C1NN(C(=O)c2ccc(Cl)cc2)C(c2ccccc2)=N/C1=C\c1cn(-c2ccccc2)nc1-c1ccccc1`: the growth in assay [1] was 92.6%; in [2] it was 87.8%; in [3], 90.7%; in assay [4], 92.4%; in [5] it was 94.8%; in [6], 79.9%. The results for the growth in assay [7] and in assay [8] were 97.6% and 94.8%, respectively.
Regarding `CC(C)c1ccc2occ(C=C3C(=O)NC(=O)NC3=O)c(=O)c2c1`, the growth in [1] is 85.8%; in assay [2] it was 94.7%; in assay [3], 81%; in assay [4] it was 74.3%; in [5], 92%; in assay [6] it was 97.3%. For the same compound, the growth in assay [9] was 82.1%; in [7], 87.4%; in assay [8], 99.8%.
Take `Cc1ccc(-c2cc3nc(C(Cl)Cl)nc(-c4cccnc4)n3n2)cc1`: the growth was -23.4% (active) in assay [1]; -27% (active) in [2]; 23.4% in assay [3]; -15.3% (active) in [4]; -4% (active) in assay [5]; 44.8% in [6]. In addition, the growth in assay [9] is 33.3%; in assay [8] it was 53.2%.
For the compound `CCN(CC)CCCNc1nccc2ccc(Cl)cc12`, the growth in assay [1] is 104%; in [2] it was 96.9%; in assay [4], 96.8%; in [5], 73.6%; in assay [6], 99.3%; in [9], 108%. The figures for the growth in assay [7] and in assay [8] were 94.7% and 117%, respectively.
On to `N#Cc1c(-c2ccccc2)nc(SCC(=O)N2CCN(c3ccccc3)CC2)[nH]c1=O`, for which the growth in assay [1] was 107%; in assay [2], 117%; in assay [4] it was 95.7%; in assay [5], 95.6%; in assay [6], 103%; in [9], 106%. The results for the growth in [7] and in assay [8] were 97% and 116%, respectively.
`CCN(CC)c1ccc(CNc2ccnc3ccccc23)cc1`: the growth in assay [1] was 58.6%; in assay [2], 24.8%; in [4] it was 52.4%; in [5] it was 42.4%; in [6] it was 8.05% (active); in assay [9] it was 76.4%. The results for the growth in assay [7] and in assay [8] were 54.7% and 80.4%, respectively.
For the compound `CCCCCCCCN(CCCCCCCC)CCCCCCNc1cc(OC)cc2cccnc12`, the growth in [1] was 109%; in assay [2], 28.1%; in [4] it was 84.9%; in assay [5], 67.2%; in [6] it was 103%; in assay [9], 110%. Besides, the values for the growth in [7] and in assay [8] were 32.3% and 106%, respectively.
In the case of `O=S(=O)(NCCCNc1nccc(-n2ccc3cccnc32)n1)c1ccc(Br)cc1`, the growth in [1] was 102%; in assay [2], 107%; in assay [4], 106%; in [5], 96.5%; in assay [6], 101%; in assay [9], 99.5%. In addition, the figures for the growth in assay [7] and in [8] were 96.3% and 108%, respectively.
For `C=C1CC2(OC1=O)C(=O)N(CCCN1C(=O)C3(CC(=C)C(=O)O3)c3ccccc31)c1ccccc12` (centres undefined), the growth in assay [1] is -28.1% (active); in [2], -51.5% (active); in assay [4] it was 45.4%; in assay [5] it was 51.3%; in [6] it was 74.4%; in assay [9], 23.2%. Also, the growth in assay [7] is -82.8% (active); in [8], -13.8% (active).
For `S=C(S)NCCc1c[nH]c2ccccc12`, the growth in assay [1] is 97.2%; in assay [2] it was 110%; in assay [3] it was 96.3%; in assay [4], 108%; in [5], 91.4%; in assay [7] it was 87.2%. Besides, the growth in [8] was 113%.
For `COC(=O)[C@]12CC[C@@H](C)[C@H](C)[C@@H]1C1=CC[C@@H]3[C@@]4(C)C(C=O)=C[C@@](C)(COC(=O)c5ccco5)[C@@H]4[C@H](O)C[C@@]3(C)[C@]1(C)CC2`, the growth in assay [1] was -78.3% (active); in assay [2] it was -64.4% (active); in assay [3] it was 7.8% (active); in [4], -76.8% (active); in assay [5], -8% (active); in [7] it was -91.4% (active).
For `ClC(Cl)c1nc(-c2cccnc2)n2nc(-c3ccccc3)cc2n1`, the growth is -21.3% (active) in assay [1]; -12.7% (active) in assay [2]; 25.7% in assay [3]; -32.7% (active) in assay [4]; 24.4% in assay [5]; 47.5% in [9]. Also, in assay [8], the growth is 73.4%.
For `O=S(=O)(c1ccc(OCCO)cc1)c1ccc(OCCO)cc1`, the growth in assay [1] is 99%; in assay [2] it was 97.6%; in assay [3] it was 108%; in [4], 93.2%; in assay [5] it was 85%; in assay [7] it was 105%. In addition, the growth in [8] is 79%.
As to `OCCCCCCNc1ncnc2cc(Cl)ccc12`, the growth in assay [1] is 101%; in assay [2], 99%; in assay [4], 96.8%; in assay [5] it was 80.7%; in [6], 94.1%; in assay [9], 102%. In addition, the growth in [7] is 88.1%; in assay [8], 116%.
On to `N#Cc1c(Nc2ccccc2)nc2n(c1=O)-c1ccccc1Sc1ccccc1-2`, for which the growth is 90.3% in assay [1]; 84.1% in assay [2]; 89.4% in assay [4]; 61.3% in assay [5]; 68.1% in assay [6]; 69.1% in assay [9]. For the same compound, the figures for the growth in assay [7] and in [8] were 83.9% and 83.8%, respectively.
In the case of `CCN(CC)CCC(CNc1ccnc2cc(Cl)ccc12)c1ccccc1` (centres undefined), the growth in [1] is 34.1%; in [2] it was 7.02% (active); in assay [3], 92.5%; in assay [4] it was 50.7%; in assay [5], 56.5%; in assay [7], 39%. In [8], the growth is -99.9% (active).
Take `Nc1ccc(C(=O)CSc2nc3ccccc3[nH]2)cc1`: the growth in assay [1] was 99.6%; in assay [2], 110%; in assay [3] it was 102%; in [4] it was 96.9%; in [5], 104%; in assay [9], 90.6%. The figures for the growth in assay [7] and in [8] were 106% and 116%, respectively.
For the compound `CCC(=O)OC1=CN2C(=NC(c3ccc(N)cc3)=CC2c2cc(OC)c(OC)c(OC)c2)S1` (centres undefined), the growth in [1] is 27.6%; in assay [2] it was 3.44% (active); in assay [3], 83.8%; in assay [4] it was 46.3%; in [5], 49%; in assay [7], 45.3%. Besides, in assay [8], the growth was 50.8%.
In the case of `C=C1C(=O)O[C@H]2[C@H]1CC/C(Cn1cc(CNC(=O)Cc3cn(C(=O)c4ccc(Cl)cc4)c4ccc(OC)cc34)nn1)=C\CC[C@@]1(C)O[C@@H]21`, the growth was 52.3% in [1]; -57.4% (active) in [2]; 14.2% in [4]; 7.48% (active) in assay [5]; 48.8% in assay [6]; 8.27% (active) in assay [9]. The growth is -82% (active) in assay [7] and -56.9% (active) in assay [8].
`COc1cc(/C=N\NC(=O)CN2CCN(c3cc4c(cc3F)c(=O)c(C(=O)N/N=C/c3cc(OC)c(OC)c(OC)c3)cn4C3CC3)CC2)cc(OC)c1OC`: the growth in assay [1] was 101%; in assay [2], 4.47% (active); in assay [3], 19.1%; in assay [4], 2.13% (active); in assay [5], -19.8% (active); in [7], -67.1% (active). In addition, the growth in assay [8] is -11.6% (active).
On to `CCCCNC(=O)Oc1ccc(/C(=C(\C)c2ccccc2)c2ccc(OCCN(CC)CC)cc2)cc1`, for which the growth in assay [1] was 17.7%; in assay [2], 4.17% (active); in assay [4], 53.8%; in [5], 59.6%; in assay [6] it was 48.2%; in assay [9] it was 68.3%. Further, the growth in assay [7] was 74.8%; in assay [8], 75.7%.
Consider `O=C1c2c(c3c4ccccc4n(CCCCCCBr)c3c3[nH]c4ccccc4c23)C(=O)N1O`, for which the growth in [1] is 7.75% (active); in [2], -19.7% (active); in assay [3], 24.2%; in [4], 10.9%; in assay [5] it was 4.24% (active); in assay [7] it was -70.2% (active).

(Values after PubChem BioAssay (NCI).)
